The values below come from PubChem BioAssay (EPA / NIEHS).

Inconclusive results are not listed. Active and inactive are the calls of the source. Rule for the calls: active = hit-call score of the fitted dose curve at least 0.9, where 1 is the maximum; inconclusive = response in the unintended direction; inactive = score below 0.9.

For test [1], the target named is mouse Cholecystokinin, CCK2 Receptor (CCKB), Cckbr (gene 12426) (UniProt P56481). The experiment in a line: NVS_GPCR_mCKKBCentral: NovaScreen (NVS) G Protein-Coupled Receptor Assay for mouse Cholecystokinin, CCK2 Receptor (CCKB) (AID 2283293). The procedure:
NVS_GPCR_mCKKBCentral is a biochemical, single-readout assay that uses extracted gene-proteins from Mouse forebrain membranes in a tissue-based cell-free assay. Measurements were taken 2 hours after chemical dosing in a 96-well plate.NVS_GPCR_mCKKBCentral is one of one assay component(s) measured or calculated from the NVS_GPCR_mCKKBCentral assay. It is designed to make measurements of radioligand binding, a form of binding reporter, as detected with scintillation counting signals by Filter-based radiodetection technology.Data from the assay component NVS_GPCR_mCKKBCentral was analyzed into 1 assay endpoint. This assay endpoint, NVS_GPCR_mCKKBCentral, was analyzed in the positive analysis fitting direction relative to DMSO as the negative control and baseline of activity. Using a type of binding reporter, loss-of-signal activity can be used to understand changes in the binding as they relate to the gene Cckbr. Furthermore, this assay endpoint can be referred to as a primary readout, because the performed assay has only produced 1 assay endpoint. To generalize the intended target to other relatable targets, this assay endpoint is annotated to the gpcr intended target family, where the subfamily is rhodopsin-like receptor. […]

For test [2], the target named is Metabotropic glutamate receptor 1 (Rattus norvegicus) (UniProt P23385). The experiment in a line: NVS_GPCR_rmMGluR1: NovaScreen (NVS) G Protein-Coupled Receptor Assay for rat Glutamate Metabotropic Receptor 1 (MGluR1) (AID 2283305). The procedure: NVS_GPCR_rmMGluR1 is a biochemical, single-readout assay that uses extracted gene-proteins from Rat cerebellum in a tissue-based cell-free assay. Measurements were taken 1 hour after chemical dosing in a 96-well plate.NVS_GPCR_rmMGluR1 is one of one assay component(s) measured or calculated from the NVS_GPCR_rmMGluR1 assay. It is designed to make measurements of radioligand binding, a form of binding reporter, as detected with scintillation counting signals by Filter-based radiodetection technology.Data from the assay component NVS_GPCR_rmMGluR1 was analyzed into 1 assay endpoint. This assay endpoint, NVS_GPCR_rmMGluR1, was analyzed in the positive analysis fitting direction relative to DMSO as the negative control and baseline of activity. Using a type of binding reporter, loss-of-signal activity can be used to understand changes in the binding as they relate to the gene Grm1. Furthermore, this assay endpoint can be referred to as a primary readout, because the performed assay has only produced 1 assay endpoint. To generalize the intended target to other relatable targets, this assay endpoint is annotated to the gpcr intended target family, where the subfamily is metabotropic glutamate receptor. […]
Metabotropic glutamate receptor 1 (Rattus norvegicus), sequence (P23385 whole entry, looked up): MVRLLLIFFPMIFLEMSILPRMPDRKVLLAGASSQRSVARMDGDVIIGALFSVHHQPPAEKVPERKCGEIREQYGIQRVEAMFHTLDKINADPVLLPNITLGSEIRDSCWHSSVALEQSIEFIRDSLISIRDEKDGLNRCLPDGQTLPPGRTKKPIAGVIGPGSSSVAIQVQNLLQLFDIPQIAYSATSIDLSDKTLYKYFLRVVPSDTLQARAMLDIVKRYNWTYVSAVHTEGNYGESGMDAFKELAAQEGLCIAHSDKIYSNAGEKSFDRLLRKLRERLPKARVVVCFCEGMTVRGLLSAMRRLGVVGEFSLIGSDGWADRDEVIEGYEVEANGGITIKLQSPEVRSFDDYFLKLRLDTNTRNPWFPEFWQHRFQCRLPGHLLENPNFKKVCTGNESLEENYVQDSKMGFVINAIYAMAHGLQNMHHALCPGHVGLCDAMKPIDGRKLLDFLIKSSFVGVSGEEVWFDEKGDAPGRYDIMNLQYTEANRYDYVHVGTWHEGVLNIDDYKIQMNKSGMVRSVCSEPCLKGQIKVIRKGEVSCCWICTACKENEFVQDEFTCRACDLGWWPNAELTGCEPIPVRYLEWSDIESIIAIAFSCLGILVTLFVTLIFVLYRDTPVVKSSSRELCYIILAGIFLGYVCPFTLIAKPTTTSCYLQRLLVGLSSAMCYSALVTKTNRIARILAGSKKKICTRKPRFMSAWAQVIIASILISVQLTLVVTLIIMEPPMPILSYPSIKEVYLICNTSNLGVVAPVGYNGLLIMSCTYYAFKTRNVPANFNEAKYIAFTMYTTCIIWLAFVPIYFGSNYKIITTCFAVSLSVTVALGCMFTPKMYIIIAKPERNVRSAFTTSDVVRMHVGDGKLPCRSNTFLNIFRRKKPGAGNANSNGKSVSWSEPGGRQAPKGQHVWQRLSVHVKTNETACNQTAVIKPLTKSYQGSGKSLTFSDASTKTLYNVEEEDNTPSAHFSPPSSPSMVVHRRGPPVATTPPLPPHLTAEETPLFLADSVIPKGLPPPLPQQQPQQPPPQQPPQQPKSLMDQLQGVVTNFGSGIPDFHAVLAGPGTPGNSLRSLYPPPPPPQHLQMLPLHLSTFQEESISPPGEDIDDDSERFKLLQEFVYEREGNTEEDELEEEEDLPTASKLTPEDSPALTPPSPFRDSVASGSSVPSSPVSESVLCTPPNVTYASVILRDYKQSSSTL

Test [3] addresses rat Histamine Receptor (H3), Hrh3 (gene 85268) (UniProt Q9QYN8). The experiment in a line: NVS_GPCR_rH3: NovaScreen (NVS) G Protein-Coupled Receptor Assay for rat Histamine Receptor (H3) (AID 2283303). In outline:
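Rat forebrain membranes incubated 1 h with compound; radioligand displacement measured by filter-based scintillation counting. Single-concentration duplicates at 25 µM, then concentration-response up to 50 µM, relative to DMSO.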

rat Histamine Receptor (H3), Hrh3 (gene 85268), sequence (Q9QYN8 whole entry, looked up): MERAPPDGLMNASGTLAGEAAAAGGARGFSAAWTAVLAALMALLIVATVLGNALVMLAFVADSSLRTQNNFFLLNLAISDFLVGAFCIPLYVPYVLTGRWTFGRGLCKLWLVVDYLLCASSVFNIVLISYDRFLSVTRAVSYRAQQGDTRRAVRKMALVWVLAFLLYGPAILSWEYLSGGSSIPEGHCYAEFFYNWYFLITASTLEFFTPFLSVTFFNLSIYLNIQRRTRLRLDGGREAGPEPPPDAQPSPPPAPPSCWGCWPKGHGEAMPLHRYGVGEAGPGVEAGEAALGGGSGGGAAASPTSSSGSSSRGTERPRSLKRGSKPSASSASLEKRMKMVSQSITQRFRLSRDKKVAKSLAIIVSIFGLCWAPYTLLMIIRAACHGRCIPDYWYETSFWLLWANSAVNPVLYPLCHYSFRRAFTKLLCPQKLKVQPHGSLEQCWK
mouse Cholecystokinin, CCK2 Receptor (CCKB), Cckbr (gene 12426), sequence (P56481 whole entry, looked up): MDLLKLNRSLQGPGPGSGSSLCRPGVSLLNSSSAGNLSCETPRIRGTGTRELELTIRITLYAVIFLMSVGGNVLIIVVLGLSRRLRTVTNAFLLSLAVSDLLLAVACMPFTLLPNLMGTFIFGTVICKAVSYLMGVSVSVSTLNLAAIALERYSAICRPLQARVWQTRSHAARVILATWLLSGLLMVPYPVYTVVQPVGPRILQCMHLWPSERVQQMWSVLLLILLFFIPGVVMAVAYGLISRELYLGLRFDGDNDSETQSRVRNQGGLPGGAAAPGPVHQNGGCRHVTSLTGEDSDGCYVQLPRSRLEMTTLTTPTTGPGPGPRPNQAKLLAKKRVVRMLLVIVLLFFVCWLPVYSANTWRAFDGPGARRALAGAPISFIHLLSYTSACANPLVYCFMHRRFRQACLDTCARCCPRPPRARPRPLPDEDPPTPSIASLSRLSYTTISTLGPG

Regarding `CCCCCCCCCC`, the result in test [1] and in test [2] was inactive.

As for `Cc1nccn1-c1ccc(Sc2cccc(C3(C(N)=O)CCOCC3)c2)cc1`, in test [3], the AC50 is 25 µM (active).

As for `CCN(CC)C(=S)SSC(=S)N(CC)CC`, the half-maximal activity concentration (AC50) in test [3] was 16.2 µM (active).

For `CCCCN1C(=O)[C@@H]([C@H](O)C2CCCCC2)NC(=O)C12CCN(Cc1ccc(Oc3ccc(C(=O)O)cc3)cc1)CC2`, the AC50 in test [2] was 9.81 µM (active).
